Results on nine molecules are retold here after PubChem BioAssay.

“And” between values parts separate entries of the source, which are not always exact repeats. Equal entries are not always repeated. The source made the active and inactive calls.

The subject of this experiment is XIP peptide (Xip251-270) binding. In words: small-molecule binders of XIP peptide, primary screen, biochemical, small-molecule microarray, fluorescence 635/667 nm, 0.1 µg/mL protein (AID 1182). The note with it: fluorescent protein binding, 635 nm, higher = more signal, called active from +8 up or from −8 down.
With `COC(=O)C1=C2N(Cc3ccccc3)C(C)=C(C(=O)OC)[C@@H](c3ccccc3)N2C(=O)[C@](O)(C(=O)OC)C1`, the composite z-score is 0.109 (inactive) and 0.0955 (inactive).

For the molecule `CCN1C(=O)[C@H]2[C@H]3[C@H](O)[C@H](O)CC(=NNC(=O)OCc4ccc(OC)cc4)[C@H]3CC[C@H]2C1=O`, the composite z-score was 0.0568 (inactive). With `C=CCN(C(=O)C1N(C(C)(C)CO)C(=O)C2C(C(=O)O)C3C=CC21O3)C(C)(C)C` (centres undefined), the composite z-score was -0.651 (inactive) and 0.11 (inactive). In the case of `CC(CO)N1C(=O)[C@@H]2C3C(=O)OCCC=C[C@H]3OC23C=CCN(C(C)(C)C)C(=O)[C@@H]13` (some centres undefined), the composite z-score was -0.516 (inactive) and 0.463 (inactive).

For the molecule `C=CCN(Cc1ccccc1)C(=O)C1N(c2c(Cl)cccc2CO)C(=O)C2C(C(=O)O)C3C=CC21O3` (centres undefined), the composite z-score is 0.297 (inactive) and -0.407 (inactive).

With `CC(C)=CCCC(C)=CCON=C1C[C@@H](O)[C@@H](O)[C@@H]2[C@@H]3C(=O)N([C@@H](C)c4ccccc4)C(=O)[C@@H]3CC[C@H]12`, the composite z-score was 1.32 (inactive). In the case of `CO[C@H]1COC(=O)CC=C[C@@H](C)COC(=O)[C@@H](OCc2ccccc2)C=C[C@@H]1C`, the composite z-score is -0.147 (inactive). As for `CC(=O)OC[C@H]1O[C@H](C#CC(C)(C)C)C=C[C@@H]1OC(C)=O`, the composite z-score is 0.853 (inactive). The same measure for `CCOC(=O)C[C@H]1[C@H](OC(=O)c2ccccc2-c2ccccc2)[C@@H](NC(=O)c2ccccc2)c2cc(OCCCO)ccc2N1C(=O)c1ccc2ccccc2n1`: -0.196 (inactive) and 0.367 (inactive).
